This is a sample that favours compounds with a hit; in the whole collection about 18% have one here.
DT40 TDP1 CPT: DT40-hTDP1 cell growth loss with CPT; chicken DT40 Tdp1-/-;hTDP1 cells + 20 nM CPT, ATP luminescence, 48 h; Potency, µM (highest dose often 46.2 µM), for inactives: at the top dose activity change, negative = growth inhibition, actives largely listed as inhibitors; hit rate 12% among 420,000; AID 686979; also: potency is read from the fitted curve at half-maximal effect; nearly all actives have a fitted effect of over 55% in size
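Chicken DT40 Tdp1-/- cells stably complemented with human TDP1 were seeded at 400 cells/well in medium containing 20 nM camptothecin, exposed to pin-transferred compounds, and grown at 37 °C for at least 48 hr. Viability was read as ATP luminescence.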
CtBP-E1A inh: CtBP/E1A binding inhibition | AlphaScreen GST-E1A/His-CtBP binding, 1536-well; stronger effect = lower value | activity change, % (no concentration beside the values) | hit rate 0.49% among 340,000; in the data active = activity change below about -65%; inconclusive = mostly about -30% to -63%
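GST-E1A and His-tagged CtBP (125 nM each as 5X stock) were preincubated with pin-transferred compound for 2 h at 37 °C in the dark, then glutathione donor and nickel acceptor beads were added for 1 h before AlphaScreen reading.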
TDP1 inh: TDP1 (human) enzyme inhibition. hit rate 0.28% among 350,000. recombinant TDP1, AlphaScreen DNA substrate cleavage. AID 485290. Q9NUW8. Potency, µM (top dose mostly 130 µM), inactives show at the top dose activity change, negative = inhibition, actives largely listed as inhibitors; also: potency is read from the fitted curve at half-maximal effect; nearly all actives have a fitted effect of over 40% in size
Target sequence (Q9NUW8 whole entry, looked up): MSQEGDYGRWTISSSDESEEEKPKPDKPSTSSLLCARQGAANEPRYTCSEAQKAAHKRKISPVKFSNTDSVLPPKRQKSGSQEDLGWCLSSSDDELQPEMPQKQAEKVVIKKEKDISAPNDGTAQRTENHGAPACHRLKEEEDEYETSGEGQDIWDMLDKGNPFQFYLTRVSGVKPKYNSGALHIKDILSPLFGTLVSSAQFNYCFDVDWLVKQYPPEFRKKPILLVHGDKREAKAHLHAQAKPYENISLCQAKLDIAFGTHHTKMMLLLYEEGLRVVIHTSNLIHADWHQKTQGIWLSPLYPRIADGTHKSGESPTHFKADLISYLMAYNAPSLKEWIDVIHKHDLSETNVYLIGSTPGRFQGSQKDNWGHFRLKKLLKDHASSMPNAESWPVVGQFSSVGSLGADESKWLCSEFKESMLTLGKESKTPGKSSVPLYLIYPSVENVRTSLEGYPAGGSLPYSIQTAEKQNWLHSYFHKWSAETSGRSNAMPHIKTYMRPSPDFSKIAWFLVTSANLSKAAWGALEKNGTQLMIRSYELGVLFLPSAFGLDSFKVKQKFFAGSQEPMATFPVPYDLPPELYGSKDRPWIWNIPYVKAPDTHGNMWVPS
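Enzyme-compound mixtures sat 15 min at room temperature, followed by a 5 min reaction with 15 nM final substrate and 10 min with AlphaScreen beads. Recombinant human Tdp1 was used at 1 nM final.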
TDP1 cell noCPT: qHTS for Inhibitors of human tyrosyl-DNA phosphodiesterase 1 (TDP1): qHTS in cells in absence of CPT; DT40 Tdp1-/- hTDP1 cells, no CPT, ATP luminescence, 48 h; Potency, µM (series often up to 46.2 µM), for the others: at the highest dose activity change, negative = growth inhibition, usual class: inhibitors; hit rate 15% among 420,000; AID 686978, 2013; also: potency is read from the fitted curve at half-maximal effect; nearly all actives have a fitted effect of over 55% in size
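Seeded 400 DT40-hTDP1 cells/well (vehicle DMSO, no 20 nM CPT); pinned compounds; ≥48 hr at 37 °C; CellTiter-Glo luminescence as viability measure.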
IL1B secr inh: inflammasome signaling inhibition, IL-1 beta readout; activity change, % at 57.5 µM; hit rate 4.7% among 360,000; THP-1 LPS/ATP IL-1B secretion, AlphaLISA, 16 h; stronger effect = lower value; in the data active = activity change below about -50%; inconclusive = mostly about -30% to -49%
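Secreted IL-1B measured by AlphaLISA bead assay after 16 h compound exposure of THP-1 cells; compounds (final up to 57.5 uM) added 1 h before LPS (250 ng/mL) and ATP (1.25 mM) stimulation; lower signal means less secretion.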
Six1-Eya2 inh: Six1/Eya2 interaction inhibition; Q15475+O00167; AlphaScreen GST-Six1/His-Eya2 binding, biochemical; stronger effect = lower value; activity change, % (test concentration not listed); hit rate 0.56% among 360,000; in the data active = activity change below about -65%; inconclusive = mostly about -30% to -63%
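GST-Six1 + His-Eya2 (5X stock: 250/500 nM); Tris pH 8.0, 300 mM NaCl, 0.05% BSA, 0.02% Tween 20; GSH donor/Ni acceptor beads; 1 h 37 °C dark; AlphaScreen readout.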
Starred values were filed as active, the others as inactive; ? = inconclusive; . = no result shown; ! = a repeat was not active. Unless noted, calls follow the shape of the dose curve; as a rule, active = well fitted curve in the direction sought with a large enough effect; inconclusive = small, poorly fitted or top-dose-only effect, or another doubt; inactive = no such curve, though single readings can be large; an effect the other way counts as inactive or inconclusive. % is scaled to controls: 0 for no effect and ±100 for the full control effect.

SMILES | DT40 TDP1 CPT | CtBP-E1A inh | TDP1 inh | TDP1 cell noCPT | IL1B secr inh | Six1-Eya2 inh
O=C(COc1cccc2ccccc12)Nc1cc(Cl)ccc1C(=O)O | 11% | 1 | 5% | -10% | -53* | -20
CCC(=O)NC(NC(=S)Nc1cccc2cccnc12)C(Cl)(Cl)Cl (stereo not given) | 18µM* | 17 | 1% | 15µM* | 5 | -1
COC(=O)c1ccc(C2C=C(c3ccc(Cl)cc3)Nc3nc4ccccc4n32)cc1 (stereo not given) | 9.2µM* | . | 9% | 8.2µM* | . | .
COc1ccc(OCC(=O)Nc2ccc(N3CCN(C(=O)c4ccccc4C)CC3)cc2)cc1 | 26µM* | -28 | 3% | ? | -22 | -7
c1ccc2c(Oc3ccc4c(c3)OCO4)nncc2c1 | ? | 2 | 0% | ? | 24 | 6
CCOC(=O)CCCCC(=O)c1[nH]c(=O)[nH]c1CSc1nc2ccccc2[nH]1 | 2% | 0 | 6% | -7% | -91* | 0
O=C(N/N=C/c1ccccc1O)c1ccncc1 | 4.6µM*! | -92* | 14% | 3.7µM* | 110 | -92*
Cc1cccc(OCC(=O)NCc2n[nH]c(=O)c3ccccc23)c1 | -10% | 1 | . | -11% | 0 | 3
Cc1cccc(N2CC(C(=O)NC3CCCCCC3)CC2=O)c1C (stereo not given) | ? | 0 | 1% | ? | 7 | 1
CC(C)C1N(c2ccccc2)C(N)=C(C#N)C1(C#N)C#N (stereo not given) | ? | -4 | -1% | 23µM* | -14 | -11
COc1ccc2c(c1)C(=O)N(c1ccc(C)cc1C)C(=O)C2 | 13µM* | 5 | 3% | 21µM* | 14 | -3
CN1C(=O)C(O)(CC(=O)/C=C/c2ccco2)c2cc(Br)ccc21 (stereo not given) | 6.5µM* | -8 | 1% | 4.1µM* | 117 | -1
O=C(Cc1coc2ccc3ccccc3c12)N1CCN(c2ncccn2)CC1 | ? | -4 | 8% | ? | -23 | -8
Cc1ccc(C(=O)Nc2ccc(-n3c(C)nc4ccccc4c3=O)cc2)cc1[N+](=O)[O-] | 9.2µM* | . | 5% | 7.3µM* | . | .
CC(=O)c1cccc(NC(=O)COC(=O)c2ccc3c(c2)OCCO3)c1 | 10% | -2 | 3% | -26% | 36 | 5
CCCN(Cc1cc2cc(C)ccc2[nH]c1=O)C(=O)c1cccc(OC)c1 | ? | 1 | 3% | ? | ? | 6
Cc1ccc(C(=O)N2CCC(Cc3ccccc3)CC2)cc1[N+](=O)[O-] | ? | -4 | 5% | ? | -30 | -5
O=C(COC(=O)CC1CCS(=O)(=O)C1)Nc1ccc(F)cc1 (stereo not given) | -9% | . | -1% | 1% | 13 | -2
COc1ccccc1/C=C/CN1CCN(c2ccccc2)CC1 | ? | 3 | 8% | ? | ? | ?
O=C(CCC1N=C2c3ccccc3N=C(SCc3ccc(F)cc3)N2C1=O)NC1CCCCC1 (stereo not given) | 21µM* | . | 0% | 10µM* | . | .
CCCN(CCC)CCCNC(=O)c1cc2c(=O)n(C)c3ccccc3c2s1 | ? | . | 0% | 18µM* | . | .
Cc1ccc(C)c(NC(=O)CN(C)C(=O)CN2C(=O)C3CCCCC3C2=O)c1 (stereo not given) | -15% | 5 | . | -3% | 16 | 1
CS(=O)(=O)N(CC(=O)N1CCN(c2ccc(F)cc2)CC1)c1cccc(Cl)c1 | -1% | -8 | -2% | ? | -8 | -1
CC(=O)Nc1ccc(NC(=O)C(C)OC(=O)/C=C/c2cnc3ccccc3n2)cc1 (stereo not given) | -22% | -5 | . | -5% | -1 | 0
CC(=O)Nc1cccc(OCCCNC(=O)C2CCC2)c1 | 5% | -18 | 0% | -2% | -4 | -4
CCCn1c(/C=C/c2ccco2)nc2ccccc21 | 16µM* | -8 | 8% | ? | -16 | -10

Screens deposited in PubChem by National Center for Advancing Translational Sciences (NCATS).
